Compound activity deposited in PubChem BioAssay by Broad Institute.
Hits are enriched below; roughly 6.7% of the tested compounds scored in any of these assays.
Pf Dd2 growth = P. falciparum Dd2 growth inhibitors, primary screen, SYBR Green fluorescence, single dose replicates | 72 h; active compounds read low | activity change, % at 10 µM | actives 2.3% (n = 94,000) | AID 1159554, 2015; in the data active means activity change below about -80%; inconclusive means no clear call, values can overlap the other calls
T cruzi growth-1 = T. cruzi intracellular proliferation inhibitors, primary screen, cell-based, beta-gal Tulahuen parasites, NIH3T3 host, luminescence | AID 624255, 2012 | T. cruzi beta-gal in NIH3T3, GalScreen luminescence, 90 h | actives 5.9% (n = 77,000) | inhibition, % at 8.34 µM;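 active means mean inhibition above about 93%, with at least 55% of replicates each passing it, limit read from the data, passing the limit was not always enough; inconclusive means only one of those two conditions holds; inactive means neither condition holds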
C diff HTS = C. difficile growth inhibitors, primary screen, HTS; growth activity, negative = inhibition, % at 16 µg/mL (by protocol); AID 1259249, 2017; Clostridium difficile clinical isolate growth, OD600, 24 h; active compounds read low; actives 0.25% (n = 86,000);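 active means mean growth activity at or below -80% and every replicate also at or below -80%; inconclusive means mean at or below -80% but some replicate above -80%; inactive means mean growth activity above -80%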;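 further: 0% = DMSO wells and -100% = levofloxacin 16 µg/mL wells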
T cruzi growth-2 = T. cruzi intracellular proliferation inhibitors, confirmation, cell-based, NIH3T3 host, beta-gal parasite, luminescence, cherry-pick; actives 72% (n = 5,600); AID 651739, 2012; inhibition, % at 8.35 µM; shares compounds with T cruzi growth-1; T. cruzi beta-gal in NIH3T3, GalScreen luminescence, 90 h;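 active means mean replicate inhibition above about 95% and at least 55% of replicates individually reaching it, limit read from the data; inconclusive means only one of the two criteria is met; inactive means neither criterion is met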
T cruzi growth-3 = inhibitors of intracellular T. cruzi replication, confirmation, NIH3T3 host cells, beta-gal parasites, cherry-pick, set 2 | actives 21% (n = 5,600) | AID 651740, 2012 | shares compounds with T cruzi growth-1 | T. cruzi beta-gal in NIH3T3, GalScreen luminescence, 90 h | inhibition, % at 2.09 µM;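 active means mean inhibition above about 95%, with at least 55% of replicates also reaching it, limit read from the data; inconclusive means meets just one of the two conditions; inactive means meets neither condition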;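 further: plate controls were neutral control median for no effect and positive control median for full effect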
3T3 cytotox = cytotoxicity in mouse NIH/3T3 fibroblasts, confirmation, cytotoxicity control for T. cruzi proliferation inhibitor project, cell-based, cherry-pick, single point; shares compounds with T cruzi growth-1; NIH/3T3 viability, CellTiter-Glo ATP luminescence, 90 h; cytotoxicity (signal decrease), % at 8.35 µM; actives 14% (n = 5,600); AID 651742, 2012;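 active means mean signal decrease across replicates above about 35% based on untreated-well scatter, with enough replicates individually passing, limit read from the data; inconclusive means no rule stated though some were filed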;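 further: 0% = median of neutral control wells and 100% = median of positive control wells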
3T3 cytotox 2 = NIH/3T3 fibroblast cytotoxicity, confirmation, cytotoxicity control, cell-based, cherry-pick, single point, set 2 | shares compounds with T cruzi growth-1 | NIH/3T3 viability, CellTiter-Glo ATP luminescence, 90 h | inhibition, % at 24.9 µM | actives 56% (n = 5,600);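 active means mean loss of cell viability signal at or above a set limit, and enough replicates individually reaching it; inconclusive means meets only the mean limit or only the replicate share; inactive means meets neither condition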;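 further: 0% = median of neutral control wells and 100% = median of positive control wells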
* hit, by the source's call.

For C[C@@H]1CCCCO[C@@H](CN(C)Cc2ccccc2)[C@@H](C)CN([C@@H](C)CO)C(=O)c2cc(NS(=O)(=O)c3ccc(Cl)cc3)ccc2O1 the results were Pf Dd2 growth -44, T cruzi growth-1 inconclusive, C diff HTS 11, T cruzi growth-2 95*, T cruzi growth-3 108*, 3T3 cytotox 6 and 3T3 cytotox 2 104*.
Screening C[C@@H]1CN([C@@H](C)CO)C(=O)c2cc(NS(=O)(=O)c3ccc(Cl)cc3)ccc2O[C@@H](C)CCCCO[C@H]1CN(C)Cc1ccccc1 returned Pf Dd2 growth -39, T cruzi growth-1 109*, C diff HTS 2, T cruzi growth-2 109*, T cruzi growth-3 107*, 3T3 cytotox 17 and 3T3 cytotox 2 88*.
For Cc1ccc(-c2cnc3c(c2)C(=O)N([C@H](C)CO)C[C@@H](C)[C@@H](CN(C)CC2CCCC2)O3)cc1 the results were Pf Dd2 growth -39, T cruzi growth-1 78 and C diff HTS 7.
For C[C@@H]1CN([C@H](C)CO)C(=O)c2cc(NC(=O)Nc3cccc4ccccc34)ccc2O[C@@H]1CN(C)S(=O)(=O)c1ccc(Cl)cc1 the results were Pf Dd2 growth 16, T cruzi growth-1 98*, C diff HTS -2, T cruzi growth-2 107*, T cruzi growth-3 59, 3T3 cytotox 10 and 3T3 cytotox 2 49*.
C[C@H](CO)N1C[C@H](C)[C@H](CN(C)S(=O)(=O)c2ccc(Cl)cc2)OCCCC[C@H](C)Oc2ccc(NC(=O)Nc3cccc4ccccc34)cc2C1=O was read as Pf Dd2 growth -22, T cruzi growth-1 98*, C diff HTS -3, T cruzi growth-2 111*, T cruzi growth-3 102*, 3T3 cytotox 26 and 3T3 cytotox 2 inconclusive.
`C[C@@H]1CCCCO[C@H](CN(C)S(=O)(=O)c2ccc(Cl)cc2)[C@H](C)CN([C@@H](C)CO)C(=O)c2cc(NC(=O)Nc3cccc4ccccc34)ccc2O1` gave Pf Dd2 growth -80, T cruzi growth-1 101*, C diff HTS 1, T cruzi growth-2 109*, T cruzi growth-3 104*, 3T3 cytotox 2 and 3T3 cytotox 2 11.
C[C@@H]1CCCCO[C@H](CN(C)S(=O)(=O)c2ccc(F)cc2)[C@@H](C)CN([C@H](C)CO)C(=O)c2cc(NC(=O)Nc3cccc4ccccc34)ccc2O1 was read as Pf Dd2 growth -3, T cruzi growth-1 63 and C diff HTS -3.
For C[C@H](CO)N1C[C@H](C)[C@@H](CN(C)S(=O)(=O)c2ccc(Cl)cc2)Oc2ccc(NC(=O)Nc3cccc4ccccc34)cc2C1=O the results were Pf Dd2 growth -77 and C diff HTS -3.
Screening C[C@@H]1CCCCO[C@@H](CN(C)S(=O)(=O)c2ccccc2)[C@@H](C)CN([C@H](C)CO)C(=O)c2cc(NC(=O)Nc3cccc4ccccc34)ccc2O1 returned Pf Dd2 growth 1, T cruzi growth-1 26 and C diff HTS 2.
`Cc1ccc(S(=O)(=O)N(C)C[C@@H]2OCCCC[C@@H](C)Oc3ccc(NC(=O)Nc4cccc5ccccc45)cc3C(=O)N([C@H](C)CO)C[C@@H]2C)cc1` gave Pf Dd2 growth -75 and C diff HTS 8.
For C[C@@H]1CCCCO[C@H](CN(C)S(=O)(=O)c2ccc(F)cc2)[C@H](C)CN([C@H](C)CO)C(=O)c2cc(NC(=O)Nc3cccc4ccccc34)ccc2O1 the results were Pf Dd2 growth -79, T cruzi growth-1 101*, C diff HTS -5, T cruzi growth-2 104*, T cruzi growth-3 108*, 3T3 cytotox -12 and 3T3 cytotox 2 15.
Screening C[C@H]1CN([C@@H](C)CO)C(=O)CCCn2nncc2CO[C@@H]1CN(C)S(=O)(=O)c1ccc(C#N)cc1 returned Pf Dd2 growth 22 and C diff HTS -2.
`C[C@H](CO)N1C[C@H](C)[C@@H](CN(C)C)Oc2ccc(NC(=O)CCCN(C)C)cc2CC1=O` gave Pf Dd2 growth 23, T cruzi growth-1 3 and C diff HTS 2.
For COc1ccc(C[C@H]2CCn3cc(nn3)COC[C@H](C(C)C)NC2=O)cc1 the results were C diff HTS -1.
`CNC(=O)C[C@@H]1CC[C@H]2[C@@H](COC[C@@H](O)CN2C(=O)c2ccc3c(c2)OCO3)O1` gave Pf Dd2 growth 12 and C diff HTS 0.
Screening C[C@@H]1CCCCO[C@@H](CN(C)C(=O)Nc2ccccc2)[C@H](C)CN([C@H](C)CO)C(=O)c2cc(NC(=O)c3ccccc3)ccc2O1 returned Pf Dd2 growth -62 and T cruzi growth-1 59.
`C[C@@H]1CCCCO[C@@H](CN(C)CC2CCCCC2)[C@@H](C)CN([C@@H](C)CO)C(=O)c2cc(NS(=O)(=O)c3ccc(Cl)cc3)ccc2O1` gave Pf Dd2 growth -19, T cruzi growth-1 64 and C diff HTS -7.
C[C@@H]1CN([C@@H](C)CO)C(=O)c2cc(NS(=O)(=O)c3ccc(Cl)cc3)ccc2O[C@@H](C)CCCCO[C@H]1CN(C)CC1CCCCC1 was read as Pf Dd2 growth -45, T cruzi growth-1 108*, C diff HTS -55, T cruzi growth-2 88, T cruzi growth-3 29, 3T3 cytotox inconclusive and 3T3 cytotox 2 102*.
C[C@@H]1CN([C@@H](C)CO)C(=O)c2cc(NS(=O)(=O)c3ccc(Cl)cc3)ccc2O[C@H]1CN(C)CC1CC1 was read as Pf Dd2 growth -4, T cruzi growth-1 inconclusive, C diff HTS 4, T cruzi growth-2 1, T cruzi growth-3 20, 3T3 cytotox 8 and 3T3 cytotox 2 31*.
Screening C[C@H](CO)N1C[C@H](C)[C@H](CN(C)CC2CC2)Oc2ccc(NS(=O)(=O)c3ccc(Cl)cc3)cc2C1=O returned Pf Dd2 growth -5, T cruzi growth-1 -2 and C diff HTS -3.
Screening C[C@@H]1CN([C@@H](C)CO)C(=O)c2cc(NS(=O)(=O)c3ccc(Cl)cc3)ccc2O[C@@H](C)CCCCO[C@H]1CN(C)CC1CC1 returned Pf Dd2 growth -74, T cruzi growth-1 106*, C diff HTS -4, T cruzi growth-2 107*, T cruzi growth-3 82, 3T3 cytotox 16 and 3T3 cytotox 2 15.
